# Screens from PubChem BioAssay.
# KCNH2 3.1 inh = blocks the human KCNH2 3.1 channel isoform; U2OS KCNH2 3.1, thallium flux FluxOr; active compounds read low; activity change, % (tested at about 1.8 µM); hit rate 0.95% among 340,000; AID 720553;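 active = maximum activity change below -70%; inconclusive = maximum activity change from -70% to -50%; inactive = maximum activity change above -50%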;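 also: thallium influx rate constant from kinetic fluorescence after stimulation buffer; % is scaled to controls: 0 for no effect and ±100 for the full control effect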
#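 Thallium flux via FluxOr fluorescence (Red40 quencher, 45 min loading) in U2OS cells virally expressing the KCNH2 3.1 isoform (1.77 x 10^8 /mL virus, overnight at 37 C). Rate constants from 2-min kinetic reads post-stimulation, normalised to positive and negative controls.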
# GLP1R inv ag = acts as inverse agonist at human GLP-1 receptor; HEK293 GLP-1R CRE-luciferase, luminescence, 24 h; GLP-1R form is constitutively active; Potency, µM (doses to about 38.3 µM), without a hit: top-dose activity change, negative = inhibition, actives largely listed as inhibitors; hit rate 1.6% among 410,000; also: potency is read from the fitted curve at half-maximal effect; % is scaled to controls: 0 for no effect and ±100 for the full control effect; nearly all actives have a fitted effect of over 55% in size
# Target sequence (P43220 whole entry, looked up): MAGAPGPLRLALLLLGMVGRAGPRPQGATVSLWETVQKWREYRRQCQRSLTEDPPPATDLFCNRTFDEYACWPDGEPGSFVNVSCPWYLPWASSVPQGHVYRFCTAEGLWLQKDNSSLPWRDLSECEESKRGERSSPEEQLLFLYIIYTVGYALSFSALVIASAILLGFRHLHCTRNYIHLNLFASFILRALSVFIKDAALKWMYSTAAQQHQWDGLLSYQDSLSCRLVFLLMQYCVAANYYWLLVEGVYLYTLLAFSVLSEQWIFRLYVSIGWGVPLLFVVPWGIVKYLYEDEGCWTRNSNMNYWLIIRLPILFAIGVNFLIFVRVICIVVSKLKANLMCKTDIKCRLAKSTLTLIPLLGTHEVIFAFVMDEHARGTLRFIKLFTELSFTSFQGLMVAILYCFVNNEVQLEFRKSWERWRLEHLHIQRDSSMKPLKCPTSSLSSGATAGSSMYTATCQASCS
#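 Readout was luciferase luminescence, measured 12 min after detection reagent at room temperature. Beforehand, GLP-1R reporter HEK293 cells had sat 12 h, then received compounds for 24 hr at 37 deg C.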
# hERG WT inh = blocks the wildtype human KCNH2 potassium channel; U2OS, BacMam KCNH2, thallium flux FluxOr; active compounds read low; activity change, % at 1.84 µM; hit rate 0.37% among 340,000;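 active = maximum activity change below -70%; inconclusive = maximum activity change between -70% and -50%; inactive = maximum activity change above -50%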; also: % is scaled to controls: 0 for no effect and ±100 for the full control effect
#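 U2OS cells transduced with wild-type KCNH2 virus are loaded with FluxOr dye for 45 min, and thallium flux is measured in kinetic reads before and after stimulation buffer. Rate constants are normalized to DMSO controls.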
# GLS inh = blocks human kidney-isoform glutaminase activity | O94925 | GLS enzymatic activity, qHTS titration | Potency, µM (titrated, usually from 45.5 µM), without a hit: at the top dose activity change, negative = inhibition, hits mostly inhibitors | hit rate 0.21% among 410,000 | AID 624170; also: potency is read from the fitted curve at half-maximal effect; % is scaled to controls: 0 for no effect and ±100 for the full control effect
#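 Two-point fluorescence kinetic (t0, 30 min RT) for hKGA; glutamate detected via glutamate oxidase–HRP–Amplex Red. Substrate: 1 mM L-glutamine solution; buffer 45 mM KH2PO4, pH 8.2.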
# HEK293 tox = cytotoxicity in counter-screen for GLP-1R inverse agonists | HEK293 cAMP-luciferase reporter cells, luminescence, 24 h | Potency, µM (titrated, usually from 38.3 µM), for the others: top-dose activity change, negative = inhibition, hits mostly inhibitors | hit rate 0.13% among 410,000;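 also: loss of luciferase light is scored as toxicity; potency is read from the fitted curve at half-maximal effect; % is scaled to controls: 0 for no effect and ±100 for the full control effect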
#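 Seeding density was 200 cells/uL; after overnight-length (12 h) culture, 23 nL compounds went on for 24 h at 37 °C. Readout used a luciferase detection reagent, luminescence taken after 12 min at room temperature.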
# GLP1R ag = activates the human GLP-1 receptor | AID 624172 | hit rate 0.007% among 380,000 | HEK293 GLP-1R CRE-luciferase, luminescence, 4-6 h; cells express a hypersensitive GLP-1R form | Potency, µM (top dose mostly 45.6 µM), without a hit: at the highest dose activation, most hits filed as activators; also: potency is read from the fitted curve at half-maximal effect; % of control where 0% means no effect
# Numbers without * were called inactive; i = inactive; ? = inconclusive; . = no result given; [ ] = remark or other dose. The list is not random: actives were taken first. Their share in the collection is about 2.8%. Unless noted, calls follow the shape of the dose curve; as a rule, active = well fitted curve in the direction sought with a large enough effect; inconclusive = small, poorly fitted or top-dose-only effect, or another doubt; inactive = no such curve, though single readings can be large; an effect the other way counts as inactive or inconclusive.
SMILES,KCNH2 3.1 inh,GLP1R inv ag,hERG WT inh,GLS inh,HEK293 tox,GLP1R ag
Cc1ccc(NC(=O)c2c(F)cccc2Cl)cc1S(=O)(=O)N1CCOCC1,3,1%,-1,-1%,2%,1%
CC1CCN(S(=O)(=O)c2ccc(C(=O)NCc3cccnc3)cc2)CC1,3,-10%[0.307 µM],-263*,-9%,-1%[0.307 µM],0%
COc1cccc(N2CCN(C(=O)C3CCCN(c4ncnc5c4nc4n5CCCCC4)C3)CC2)c1 (configuration not stated),-3,4.5µM*,9,11%,?,10%
S=C(NCc1ccco1)Nc1ccc(Cl)c(Cl)c1,10,10µM*,7,28%,-11%,0%
CCCCN(CC)CCCNC(=O)c1cn(CC)c2ccc(S(=O)(=O)N3CCOCC3)cc2c1=O,.,-25%,.,4%,-16%,-1%
Cc1noc(C)c1S(=O)(=O)Nc1ccc(C(=O)Nc2ccc(C(C)C)cc2)cc1,.,?,.,0%,?,-1%
CCN(C(=O)c1cn(C)c(=O)c2cc(OC)c(OC)cc12)c1cc(C)ccc1C,2,13%,-50,-10%,-10%,0%
CC(CN1C(C)CCCC1C)OC(=O)c1ccccc1F (configuration not stated),0,4%,8,4%,6%,4%
N#Cc1nc(COc2ccc(-c3ccccc3)cc2)oc1NCCCN1CCOCC1,?,?,14,5%,-21%,-2%
CC(=O)c1ccc(S(=O)(=O)N2CCCC(N(C)CCc3ccccc3)C2)cc1 (configuration not stated),-94*,?,?,1%,-11%,0%
CCN1C(Nc2ccccc2)=NC[C@@H]1Cc1ccccc1,-109*,3%,-15,-2%,5%,-2%
O=C(CCCn1c(=O)[nH]c2ccccc2c1=O)NCCSCc1ccccc1,0,-8%,7,-16%,-1%,3%
COc1ccc(CCNC(=O)c2ccc(Br)o2)cc1Br,.,6%,.,-21%,1%,1%
Cc1ccc2[nH]c3c(c2c1)CCCC3C(N)=O (configuration not stated),0,0%,0,18%,91%,1%
Cc1ccc(C(=O)N/C(=C/c2ccco2)C(=O)NCCCn2ccnc2)cc1,-93*,1%,?,2%,3%[1.53 µM],0%
CCOC(=O)c1ccc(Nc2nc(C)nc3c2nnn3Cc2ccccc2)cc1,5,?,1,-1%,-29%,-5%
O=C(c1ccco1)N(Cc1cccnc1)c1nc2ccc(F)cc2s1,.,13%,.,-8%,12%,.
Cc1ccc(C)c(N2CCN(c3nccn4nc(-c5ccc(Br)cc5)cc34)CC2)c1,.,-19%,.,-5%,11%,-1%
COc1ccc(-c2cc3ccc(O)c(CN4CCN(C)CC4)c3oc2=O)cc1OC,.,-5%,.,16%,i,.
O=C1CC(=O)N(Cc2ccco2)C(=O)N1,10,9%,-4,10µM*,7%,-8%
CN1CCN(Cc2c(O)ccc3occ(C(=O)c4ccccc4)c23)CC1,1,-28%,7,10%,3.2µM*,-4%
Cc1ccc(OCCN2CCN(c3ncnc4sc(C)c(C)c34)CC2)cc1,-79*,?,-3,5%,-30%,10%
O=c1c(Cc2ccc(Cl)cc2)c(O)ccn1Cc1cccc(Cl)c1,1,?,-17,-9%,-6%,-17%
O=C(NN=C1C2CC3CC(C2)CC1C3)c1ccncc1,3,-5%,-183*,25%,57%,12%
CCOc1cc(/C=N/N=C(N)N)ccc1OCc1ccc(Cl)cc1,-31,11µM*,-19,-2%,?,-32%
SMILES,KCNH2 3.1 inh,GLP1R inv ag,hERG WT inh,GLS inh,HEK293 tox,GLP1R ag
CCOC(=O)c1ccc(NC(=O)CSc2nnnn2C2CCCCC2)cc1,8,6%,3,-8%,-8%,-5%
COc1ccc(/C=C/C2=CCN(Cc3ccc(OC)cc3)CC2)cc1,-79*,-27%,-33,-3%,-18%,9%
CC1CCCCC1NC(=S)Nc1ccc(Cl)cc1Cl (configuration not stated),-9,11µM*,1,1%,?,1%
CC(=O)c1ccc(NC(=O)Cn2c(=O)n(Cc3ccco3)c(=O)c3sc4ccccc4c32)cc1,.,0%,.,-7%,6%,-1%
COc1ccc(NC(=O)Cn2c(=O)n(-c3cccc(C)c3)c(=O)c3c2c2cc(C)ccc2n3C)cc1OC,.,3%,.,-9%,-4%,.
CCCCN(C(=O)COC(=O)CSc1ccc([N+](=O)[O-])cc1)c1c(N)n(CCC)c(=O)[nH]c1=O,-115*,9%,-3,1%,-8%,-25%
COc1cccc(CNC(=O)c2[nH]c3cc(C)ccc3c2Sc2ccccc2)c1,.,6%,.,-3%,2%,.
O=C(c1ccco1)N1CCN(C(=O)C2CC(=O)N(c3ccc(Cl)cc3)C2)CC1 (configuration not stated),-95*,-15%,-12,2%,-1%,3%
Cc1ccc(OCC(O)CN2CCc3ccccc3C2)c(C)c1 (configuration not stated),-22,?,14,-2%,2%,1%
Cc1ccc(OCCCCN2CCc3ccccc3C2)cc1,-31,?,25,13%,-16%,-2%
COc1cccc(NC(=O)CN(C)CC(=O)Nc2cccc(C(F)(F)F)c2)c1,-18,7.1µM*,1,5%,-12%,26%
CC/C=C/C(=O)N1CC2(CC(c3cccc(NC(=O)COc4ccc(Cl)cc4)c3)=NO2)C[C@H]1C(N)=O (some centres not stated),-71*,-9%,-42,-2%,-2%,0%
NC(Cc1ccccc1)c1csc(NC(=O)Nc2ccccc2Oc2ccccc2)n1 (configuration not stated),.,?,.,5%,-8%,-7%
O=C(Cn1c(=O)ccc2cc(S(=O)(=O)N3CCCC3)ccc21)NCc1ccc(F)cc1,.,-9%,.,-18%,-11%,-4%
O=C(NCc1ccc(Cl)cc1)c1cnc(N2CCOCC2)c2ccccc12,.,-14%,.,6%,-2%,.
COc1ccc(C(=O)N(Cc2ccc(N(C)C)cc2)Cc2ccco2)cc1Cl,.,?,.,1%,-11%,.
Cc1ccccc1CNC(=O)C1CCCN(c2nnc(C)c3c(C)n(-c4ccccc4)nc23)C1 (configuration not stated),-71*,28%,16,5%,-10%,11%
